Holding throughout (design): scale not given: direction of the effect not stated beside the values
Experiment [1] addresses Protein translocase subunit SecA (Escherichia coli (strain K12)) (UniProt P10408). In words: Assay to Identify E. coli SecA ATPase Inhibitors. The experiment is classed as functional. To be noted: 30 µM.
For experiment [2], the target named is T1, Ubiquitin-activating enzyme e1, putative (Leishmania donovani (strain BPK282A1)) (UniProt E9BSI1).
T1 sequence (whole entry): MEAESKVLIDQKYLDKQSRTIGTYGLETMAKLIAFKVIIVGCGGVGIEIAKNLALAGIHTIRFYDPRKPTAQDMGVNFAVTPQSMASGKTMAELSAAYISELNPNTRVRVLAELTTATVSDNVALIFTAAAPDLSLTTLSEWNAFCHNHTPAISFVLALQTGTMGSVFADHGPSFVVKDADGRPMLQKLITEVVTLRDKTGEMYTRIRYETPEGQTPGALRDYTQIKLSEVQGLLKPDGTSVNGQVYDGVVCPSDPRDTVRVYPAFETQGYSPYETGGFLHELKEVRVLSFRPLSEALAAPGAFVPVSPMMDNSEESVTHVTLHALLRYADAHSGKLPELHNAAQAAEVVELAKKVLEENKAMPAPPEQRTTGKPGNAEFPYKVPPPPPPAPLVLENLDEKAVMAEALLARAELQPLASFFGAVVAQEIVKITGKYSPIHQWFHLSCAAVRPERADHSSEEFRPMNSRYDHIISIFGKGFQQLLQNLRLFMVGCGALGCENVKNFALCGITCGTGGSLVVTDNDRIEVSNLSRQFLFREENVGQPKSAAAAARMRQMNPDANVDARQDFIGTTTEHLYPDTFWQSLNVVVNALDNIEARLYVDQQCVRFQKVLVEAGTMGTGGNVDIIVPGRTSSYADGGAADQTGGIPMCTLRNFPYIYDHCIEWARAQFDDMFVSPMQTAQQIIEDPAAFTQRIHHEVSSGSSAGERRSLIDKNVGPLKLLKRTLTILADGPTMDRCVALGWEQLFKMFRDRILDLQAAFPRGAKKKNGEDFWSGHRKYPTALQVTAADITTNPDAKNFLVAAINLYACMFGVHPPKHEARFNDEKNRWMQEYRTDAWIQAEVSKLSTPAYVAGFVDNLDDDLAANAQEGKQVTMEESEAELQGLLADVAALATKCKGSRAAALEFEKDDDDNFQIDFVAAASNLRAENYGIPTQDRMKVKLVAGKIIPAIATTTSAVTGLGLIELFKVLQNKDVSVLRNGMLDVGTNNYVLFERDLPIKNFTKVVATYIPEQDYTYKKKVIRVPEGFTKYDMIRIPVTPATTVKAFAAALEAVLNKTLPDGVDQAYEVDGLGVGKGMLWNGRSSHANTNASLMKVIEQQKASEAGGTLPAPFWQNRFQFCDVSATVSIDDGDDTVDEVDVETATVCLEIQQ
In words: Leishmania donovani Ubiquitin Activating Enzyme (LdE1). It counts as functional. The settings on record: 30 µM.

Experiment [3] deals with AMP-activated protein kinase, AMPK (Homo sapiens) (UniProt P54646+O43741+P54619+Q9UGJ0+Q9Y478+Q13131+Q9UGI9). In words: AMP-dependent Kinase enzyme assay. An in vitro enzyme assay that detects ADP turnover that is directly proportional to AMPK activity. This uses naive AMPK that is activated during the assay with MK-8722. It counts as functional. The settings on record: 30 µM.

In experiment [4] the target is Sialic acid-binding Ig-like lectin 9 (Homo sapiens) (UniProt Q9Y336). Kind of experiment: Hs-Siglec9 ALPHAscreen SOP 20170721. The settings on record: 10 µM. Background: Alpha assays give light when donor and acceptor beads are brought close together.
The test system of experiment [5] is Trypanosoma cruzi. In words: Trypanosoma cruzi phosphomannomutase and mannose-1-phosphate guanylyltransferase assay. To be noted: 10 µM. It counts as functional.
The target in experiment [6] is T2, Arginase-2, mitochondrial (Homo sapiens) (UniProt P78540).
T2 sequence (whole entry): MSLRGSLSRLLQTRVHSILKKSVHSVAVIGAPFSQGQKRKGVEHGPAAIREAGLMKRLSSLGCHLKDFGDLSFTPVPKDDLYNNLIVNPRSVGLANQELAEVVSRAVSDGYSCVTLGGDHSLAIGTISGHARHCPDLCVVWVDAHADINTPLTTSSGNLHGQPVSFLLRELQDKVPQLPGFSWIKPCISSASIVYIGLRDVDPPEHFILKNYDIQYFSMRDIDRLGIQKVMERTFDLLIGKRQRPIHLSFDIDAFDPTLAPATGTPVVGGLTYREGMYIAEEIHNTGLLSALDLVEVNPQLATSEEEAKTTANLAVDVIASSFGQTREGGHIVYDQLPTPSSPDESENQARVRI
In words: in vitro enzyme assay to detect the production of urea directly proportional to the activity of Arginase II. Further: in the data most compounds retested in dose-response had high values. It counts as functional. To be noted: 33.3 µM.

Experiment [7] has as its target T3, Proteasome subunit beta (Trypanosoma cruzi) (UniProt O96673).
T3 sequence (whole entry): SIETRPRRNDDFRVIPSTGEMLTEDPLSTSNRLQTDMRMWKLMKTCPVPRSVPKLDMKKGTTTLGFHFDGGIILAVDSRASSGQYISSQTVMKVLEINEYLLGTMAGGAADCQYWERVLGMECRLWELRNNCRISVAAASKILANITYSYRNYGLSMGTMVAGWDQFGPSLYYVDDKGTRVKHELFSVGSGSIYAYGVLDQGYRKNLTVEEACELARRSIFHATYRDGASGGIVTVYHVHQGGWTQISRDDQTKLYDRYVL
In words: Trypanosoma cruzi proteasome chymotrypsin-like activity (TcProtChymo) assay. Further: in the data most compounds retested in dose-response had high values. To be noted: 9.37 µM. The experiment is classed as functional.

Experiment [8] is filed under the species Homo sapiens. In words: To identify inhibition of the IFN signalling (Jak-Stat) pathway via expression of an eGFP reporter gene under the control of an IFN-stimulated response element (ISRE) containing MxA promoter. The settings on record: 30 µM. The experiment is classed as functional. (In general: A reporter such as luciferase makes a cellular process visible.)

Experiment [9] concerns the target T4, Tyrosyl-tRNA synthetase, putative (Trypanosoma cruzi (strain CL Brener)) (UniProt Q4DSP6).
T4 sequence (whole entry): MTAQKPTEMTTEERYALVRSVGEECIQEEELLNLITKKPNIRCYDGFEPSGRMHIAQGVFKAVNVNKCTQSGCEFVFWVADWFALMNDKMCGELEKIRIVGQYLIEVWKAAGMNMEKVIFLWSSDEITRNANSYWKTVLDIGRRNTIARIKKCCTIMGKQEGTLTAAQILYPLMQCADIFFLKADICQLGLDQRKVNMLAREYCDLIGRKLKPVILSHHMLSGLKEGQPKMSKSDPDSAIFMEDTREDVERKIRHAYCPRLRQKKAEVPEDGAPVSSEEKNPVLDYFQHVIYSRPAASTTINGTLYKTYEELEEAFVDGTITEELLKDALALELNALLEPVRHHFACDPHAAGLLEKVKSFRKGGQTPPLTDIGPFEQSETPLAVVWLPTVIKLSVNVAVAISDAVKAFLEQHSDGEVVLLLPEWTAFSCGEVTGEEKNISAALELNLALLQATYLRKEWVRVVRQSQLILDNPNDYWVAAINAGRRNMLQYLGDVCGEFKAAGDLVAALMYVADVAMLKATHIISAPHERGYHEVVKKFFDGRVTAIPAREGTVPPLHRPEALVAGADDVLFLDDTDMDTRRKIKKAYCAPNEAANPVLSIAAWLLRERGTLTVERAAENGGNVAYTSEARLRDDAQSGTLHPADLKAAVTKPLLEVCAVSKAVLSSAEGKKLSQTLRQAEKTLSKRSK
In words: Trypanosoma cruzi tyrosyl tRNA synthetase (TcYRS) _High Tyrosine SOP. Further: in the data most compounds retested in dose-response had high values. The settings on record: 30 µM. It counts as functional.

The target in experiment [10] is T4, Tyrosyl-tRNA synthetase, putative (Trypanosoma cruzi (strain CL Brener)). Kind of experiment: Trypanosoma cruzi tyrosyl tRNA synthetase (TcYRS) SOP. The experiment is classed as functional. The settings on record: 30 µM.
For experiment [11], the target named is Chromo domain-containing protein 1 (Saccharomyces cerevisiae (strain ATCC 204508 / S288c) (Baker's yeast)) (UniProt P32657). In words: ScCHD-1 Enzyme Inhibition Assay. Further: in the data most compounds retested in dose-response had high values. The experiment is classed as functional. To be noted: 30 µM.

For some assays here: Results with a measured potency or affinity are listed apart.

Chain of Chromo domain-containing protein 1 (Saccharomyces cerevisiae (strain ATCC 204508 / S288c) (Baker's yeast)) (P32657 whole entry, the tested form may be a part): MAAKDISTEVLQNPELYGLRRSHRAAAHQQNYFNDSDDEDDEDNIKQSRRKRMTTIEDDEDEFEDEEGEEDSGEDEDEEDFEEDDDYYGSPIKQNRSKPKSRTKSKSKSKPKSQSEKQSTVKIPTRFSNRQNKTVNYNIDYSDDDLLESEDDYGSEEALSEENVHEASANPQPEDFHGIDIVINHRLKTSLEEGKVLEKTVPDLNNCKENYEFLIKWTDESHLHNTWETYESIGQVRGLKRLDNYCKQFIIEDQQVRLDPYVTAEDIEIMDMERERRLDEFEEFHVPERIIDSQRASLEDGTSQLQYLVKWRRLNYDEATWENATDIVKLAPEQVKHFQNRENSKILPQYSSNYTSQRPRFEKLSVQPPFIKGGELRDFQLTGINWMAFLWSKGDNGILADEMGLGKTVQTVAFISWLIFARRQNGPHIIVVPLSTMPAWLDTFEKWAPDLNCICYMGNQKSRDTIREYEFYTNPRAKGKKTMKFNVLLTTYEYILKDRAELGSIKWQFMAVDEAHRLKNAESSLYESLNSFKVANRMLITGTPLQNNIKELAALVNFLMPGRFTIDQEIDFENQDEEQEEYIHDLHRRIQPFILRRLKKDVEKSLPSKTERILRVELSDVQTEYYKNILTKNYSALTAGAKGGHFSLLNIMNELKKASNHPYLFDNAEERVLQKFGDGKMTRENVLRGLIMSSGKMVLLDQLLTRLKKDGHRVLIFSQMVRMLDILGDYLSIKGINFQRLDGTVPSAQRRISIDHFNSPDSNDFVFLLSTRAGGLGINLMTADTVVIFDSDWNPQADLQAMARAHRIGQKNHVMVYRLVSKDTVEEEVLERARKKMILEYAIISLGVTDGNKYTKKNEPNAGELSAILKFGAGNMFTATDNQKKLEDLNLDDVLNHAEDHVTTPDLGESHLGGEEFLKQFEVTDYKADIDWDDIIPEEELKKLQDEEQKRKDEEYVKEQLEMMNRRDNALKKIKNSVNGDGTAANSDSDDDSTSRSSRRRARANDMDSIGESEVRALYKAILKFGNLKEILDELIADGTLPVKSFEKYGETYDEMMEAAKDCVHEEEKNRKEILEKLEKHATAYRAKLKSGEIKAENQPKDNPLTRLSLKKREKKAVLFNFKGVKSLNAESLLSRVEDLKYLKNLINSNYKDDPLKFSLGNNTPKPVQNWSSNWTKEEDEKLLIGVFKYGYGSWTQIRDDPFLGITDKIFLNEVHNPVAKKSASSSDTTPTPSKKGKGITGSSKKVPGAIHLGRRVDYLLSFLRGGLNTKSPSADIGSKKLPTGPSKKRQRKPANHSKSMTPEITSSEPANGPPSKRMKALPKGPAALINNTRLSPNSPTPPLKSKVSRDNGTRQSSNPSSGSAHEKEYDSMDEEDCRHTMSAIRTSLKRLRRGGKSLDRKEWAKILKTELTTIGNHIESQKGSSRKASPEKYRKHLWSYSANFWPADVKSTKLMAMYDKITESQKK
Chain of Sialic acid-binding Ig-like lectin 9 (Homo sapiens) (Q9Y336 whole entry): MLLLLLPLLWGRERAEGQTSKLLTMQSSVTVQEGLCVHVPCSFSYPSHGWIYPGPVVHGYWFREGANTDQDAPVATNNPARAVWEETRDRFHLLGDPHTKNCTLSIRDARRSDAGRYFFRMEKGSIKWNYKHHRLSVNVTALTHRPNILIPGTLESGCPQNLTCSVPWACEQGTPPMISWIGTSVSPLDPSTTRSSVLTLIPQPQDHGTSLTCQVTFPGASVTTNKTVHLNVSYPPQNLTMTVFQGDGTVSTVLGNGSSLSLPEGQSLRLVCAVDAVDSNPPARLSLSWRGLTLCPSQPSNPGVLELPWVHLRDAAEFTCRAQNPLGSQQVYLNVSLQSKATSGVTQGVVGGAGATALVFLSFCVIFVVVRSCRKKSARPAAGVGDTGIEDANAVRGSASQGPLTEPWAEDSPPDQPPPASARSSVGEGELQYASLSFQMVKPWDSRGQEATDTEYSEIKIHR
Chain of Protein translocase subunit SecA (Escherichia coli (strain K12)) (P10408 whole entry): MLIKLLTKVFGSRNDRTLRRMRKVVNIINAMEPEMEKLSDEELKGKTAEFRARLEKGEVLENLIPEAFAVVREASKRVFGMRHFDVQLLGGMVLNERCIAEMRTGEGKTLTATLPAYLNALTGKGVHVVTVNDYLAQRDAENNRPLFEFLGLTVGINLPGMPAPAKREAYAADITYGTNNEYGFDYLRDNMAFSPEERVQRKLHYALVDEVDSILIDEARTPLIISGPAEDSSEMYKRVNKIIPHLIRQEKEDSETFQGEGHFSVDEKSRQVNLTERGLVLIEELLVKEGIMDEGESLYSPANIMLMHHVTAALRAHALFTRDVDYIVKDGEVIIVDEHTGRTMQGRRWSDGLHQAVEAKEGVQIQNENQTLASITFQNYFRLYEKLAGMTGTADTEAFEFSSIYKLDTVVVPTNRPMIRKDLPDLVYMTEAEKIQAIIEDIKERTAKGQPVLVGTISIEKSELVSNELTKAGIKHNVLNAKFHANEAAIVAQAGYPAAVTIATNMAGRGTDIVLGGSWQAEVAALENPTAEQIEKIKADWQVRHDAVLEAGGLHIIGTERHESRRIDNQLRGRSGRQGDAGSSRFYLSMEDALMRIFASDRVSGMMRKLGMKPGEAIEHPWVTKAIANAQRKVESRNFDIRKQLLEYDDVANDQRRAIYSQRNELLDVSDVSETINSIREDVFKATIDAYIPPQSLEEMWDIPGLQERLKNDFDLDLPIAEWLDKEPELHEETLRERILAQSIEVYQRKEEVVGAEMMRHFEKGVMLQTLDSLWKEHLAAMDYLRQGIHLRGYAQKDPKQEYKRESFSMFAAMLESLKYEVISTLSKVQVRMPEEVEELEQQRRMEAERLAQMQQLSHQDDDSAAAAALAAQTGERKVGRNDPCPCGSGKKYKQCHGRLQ

In the case of `Cc1csc(N2CCN(C(=O)CCn3cncn3)CC2)n1`, the Percent Effect in experiment [1] is -2.99%; in experiment [2], 17.7%; in [3] it was -7.64%; in experiment [4] it was 11.1%; in experiment [5], 0.472%; in experiment [6], 4.18%. Further, the Percent Effect is 6.31% in experiment [7]; -0.236% in [8]; 8.37% in experiment [9]; 21.5% in [10]; -6.07% in experiment [11].
For `Cc1cccnc1NC(=O)C1CCCN1Cc1ccccc1` (stereo not given), the Percent Effect in experiment [1] was -3.6%; in experiment [2], 2.67%; in [3], -2.13%; in experiment [4], -2.53%; in experiment [5], -9.06%; in experiment [6], -3.12%. In addition, the Percent Effect in [7] was 21.3%; in experiment [8], 16.8%; in experiment [9], 0.546%; in experiment [10] it was -1.24%; in experiment [11], -9.24%.
For the compound `Cc1ccc(C(C)NC(=O)Cc2c(C)nc3c(c2C)c(=O)[nH]n3C)o1` (stereo not given), the Percent Effect is -4.2% in experiment [1]; 7.79% in experiment [2]; 1.79% in experiment [3]; 9.22% in experiment [4]; 1.08% in experiment [5]; -11% in [6]. The Percent Effect in experiment [7] was 10.7%; in experiment [8], 1.96%; in experiment [9], 1.07%; in experiment [10], 6.17%; in experiment [11] it was 1.13%.
As to `Cc1nc(C)n(CC2CCCN(CCc3ccncc3)C2)n1` (stereo not given), the Percent Effect in [1] is -3.33%; in [2], 16.4%; in [3], 0.226%; in [4], 18.2%; in experiment [5] it was 2.35%; in [6], 1.36%. For the same compound, the Percent Effect was 15.6% in [7]; -0.0927% in experiment [8]; 7.53% in [9]; 17.5% in experiment [10]; -9.61% in experiment [11].
With `CCO[C@@H]1CO[C@@]2(CCCN(C(=O)c3ccc(OC)c(F)c3)C2)C1`, the Percent Effect was -3.5% in [1]; 10.4% in experiment [2]; 6.36% in experiment [3]; -0.114% in experiment [4]; -3.06% in experiment [5]; 11% in experiment [6]. Also, the Percent Effect in [7] was 16.5%; in [8] it was 6.86%; in experiment [9], 11.6%; in experiment [10], 8.97%; in experiment [11], -7.2%.
On to `CCC1CN(C(=O)Nc2cnc3c(cnn3C(C)C)c2)CCO1` (stereo not given), for which the Percent Effect is 0.162% in experiment [1]; 13.5% in experiment [2]; -1.29% in [3]; 10.7% in experiment [4]; -5.48% in experiment [5]; 0.554% in experiment [6]. Further, the Percent Effect in experiment [7] is 17.6%; in [8] it was 22.8%; in experiment [9], 6.93%; in experiment [10], 18.3%; in [11], -2.08%.
Turning to `CC(C)c1ccc(OCn2ccc(C(=O)N3CCCC3)n2)cc1`, the Percent Effect was -3.25% in experiment [1]; 10.4% in experiment [2]; 1.81% in [3]; 12.1% in [4]; 6.2% in experiment [5]; -81.4% in experiment [6]. Moreover, the Percent Effect in [7] was 12.5%; in [8], 52.2%; in experiment [9], 3.23%; in [10] it was 8.64%; in experiment [11], -6.24%.
With `CC1c2ncc(CN3CCN(C)CC3)n2CCN1Cc1cccnc1` (stereo not given), the Percent Effect in experiment [1] is -2.48%; in experiment [2] it was 8%; in experiment [3] it was -3.01%; in experiment [4] it was 1.22%; in experiment [5], 5.41%; in [6], -51.8%. Moreover, the Percent Effect was 7.35% in experiment [7]; -9.88% in [8]; 5.21% in experiment [9]; 5% in [10]; -7.93% in experiment [11].
In the case of `Cc1ncsc1C(=O)NCCn1nc(C2CCNC2)c2cccnc21` (stereo not given), the Percent Effect is -1.57% in [1]; -2.67% in experiment [2]; 5.57% in experiment [3]; 1.22% in [4]; 2.17% in [5]; 0.699% in [6]. For the same compound, the Percent Effect in experiment [7] is 3.26%; in experiment [8], -2.08%; in [9] it was 0%; in [10], 6.41%; in [11], 1.51%.
With `COCc1cc(NCc2cc(F)ccc2F)n2nccc2n1`, the Percent Effect in experiment [1] is -3.49%; in [2], -2.74%; in experiment [3], -7.06%; in [4], 1.05%; in experiment [5], -5.68%; in experiment [6], 2.27%. Further, the Percent Effect in [7] was 5.15%; in experiment [8] it was 15.9%; in [9], 2.15%; in experiment [10], 7.5%; in [11] it was -6.68%.

For the origin of these results see ChEMBL document CHEMBL3988442, “University of Dundee, Small-Polar-MMV Screening Library” (2021).
